Screening data deposited in PubChem BioAssay by National Center for Advancing Translational Sciences (NCATS).
TbPYK inhibitor – qHTS of Trypanosoma Brucei Inhibitors; TbPYK enzyme, Kinase-Glo Plus ATP luminescence, 45 min; Potency, µM (doses to about 76.8 µM), usual class: inhibitors; 0.12% of 410,000 active; also: nearly all actives have a fitted effect of over 50% in size
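TbPYK + substrate in 50 mM TEA pH 7.2, 100 mM KCl, 10 mM MgCl2, 0.05% BSA, 0.01% Tween-20; cpd pinned; ADP 130 uM final; 45 min RT; Kinase-Glo Plus 10 min; luminescence endpoint.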
CHX counter – Cycloheximide Counterscreen for Small Molecule Inhibitors of Shiga Toxin | cell reporter, cycloheximide protein synthesis inhibition counterscreen | max response, % | 12% of 300,000 active; in the data active = max response mostly above about 13%, no sharp cut-off; inactive = mostly below about 14%; also: read at 38.3 µM for the half of the compounds with a filed dose
FBPA Giardia inh – qHTS Assay for Inhibitors of Fructose-1,6-bisphosphate Aldolase from Giardia Lamblia; A8B2U2; purified Giardia FBPA; Potency, µM (highest dose often 59.6 µM), hits mostly inhibitors; 0.71% of 290,000 active; AID 2451, 2010; also: nearly all actives have a fitted effect of over 55% in size
Target sequence (A8B2U2 whole entry, looked up): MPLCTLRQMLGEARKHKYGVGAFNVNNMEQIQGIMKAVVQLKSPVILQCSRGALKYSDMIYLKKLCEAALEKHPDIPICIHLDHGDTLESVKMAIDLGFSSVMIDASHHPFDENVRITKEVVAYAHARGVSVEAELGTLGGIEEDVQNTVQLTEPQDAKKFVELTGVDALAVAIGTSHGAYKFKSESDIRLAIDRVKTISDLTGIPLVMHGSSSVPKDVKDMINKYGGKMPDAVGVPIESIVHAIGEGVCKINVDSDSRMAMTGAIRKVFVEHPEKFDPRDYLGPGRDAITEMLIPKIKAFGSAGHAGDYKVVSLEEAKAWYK
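40 nM FBPA preincubated 10 min at RT with compound (up to 57.5 uM final), then substrate plus GAPDH/TPI/NAD/arsenate coupling and diaphorase/resazurin added. Fluorescence read after 20 min at RT, 525/598 nm.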
RE007 growth inh – qHTS Assay for Inhibitors of the HIV-1 protein Vpr. S. pombe RE007 Vpr strain, BacTiter-Glo ATP luminescence, 24 h. Potency, µM (series often up to 92.2 µM), usual class: inhibitors. 0.21% of 360,000 active. AID 651644, 2012; active = well fitted falling curve with a large enough effect; inconclusive = small, poorly fitted or top-dose-only effect; inactive = no such curve, though single readings can be large or run the other way; also: nearly all actives have a fitted effect of over 50% in size
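Fission yeast RE007 carrying one integrated HIV-1 vpr copy, seeded at OD 0.01 in PMG+AL medium with 23 nL pinned compound. Grown 24 h at 30 degrees; viability read by BacTiter-Glo luminescence after 5 min.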
LmPK inhibitor – qHTS Assay for Inhibitors of Leishmania Mexicana Pyruvate Kinase (LmPK) | 0.37% of 290,000 active | purified LmPK, Kinase-Glo ATP luminescence, 1 h | AID 1721, 2009 | Potency, µM (titrated, usually from 57.5 µM), hits mostly inhibitors | Q27686
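ATP generated from ADP (0.1 mM) and PEP (0.5 mM) by 0.1 nM LmPK over 1 h at room temperature (pH 7.2 imidazole buffer) was detected by coupled luciferase luminescence. Values were normalized to uninhibited and no-enzyme wells.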
Shiga toxin inh – A qHTS for Small Molecule Inhibitors of Shiga Toxin; Vero cells, Shiga toxin protein synthesis inhibition reporter; inhibition, % at 38.7 µM; 9.2% of 290,000 active; AID 2315, 2010; in the data active = inhibition mostly above about 28%, no sharp cut-off; inactive = mostly below about 43%
Numbers stand for hits; - = inactive; ? = inconclusive; . = no result shown; + = active, no number; [ ] = another dose, or the depositor's remark. This is one part of a sample in which hits are shown more often than they occur. Unless noted, calls follow the shape of the dose curve; as a rule, active = well fitted curve in the direction sought with a large enough effect; inconclusive = small, poorly fitted or top-dose-only effect, or another doubt; inactive = no such curve, though single readings can be large; an effect the other way counts as inactive or inconclusive.

SMILES	TbPYK inhibitor	CHX counter	FBPA Giardia inh	RE007 growth inh	LmPK inhibitor	Shiga toxin inh
CCc1c(-c2ccccc2)nc2sc3c(c2c1N)CCCC3	-	19	-	-	-	-
CC1CCN(CCc2nc3cc(NC(=O)COc4ccc(Cl)cc4)ccc3n2C)CC1	-	-	.	-	-	-
CCCOc1ccc(CSc2nc3ccccc3[nH]2)cc1	-	49.4	-	?	?	83.9
Cc1nc(/C=C/c2ccccc2)[nH]c(=O)c1-c1ccccc1	-	32.6	-	-	-	94.2
O=C(Cc1ccccc1)NNC(=O)c1ccccc1C(=O)O	-	15	-	-	-	-
CCc1ccc(-n2c(=S)sc3c(=O)[nH]c(SCC(=O)NC4CCCCC4)nc32)cc1	-	.	.	-	.	.
COn1c(-c2ccc(C)cc2)nc2ncccc21	-	20.9	-	-	-	-
S=c1[nH]nc(-c2ccc(Cl)cc2)n1-c1ccc(Cl)cc1	?	-	?	-	?	-
O=C(NCc1ccccc1)c1n[nH]nc1-c1ccccc1O	-	18	-	-	-	-
Cc1cc(NC(=O)CCC(=O)N(Cc2ccco2)C2(C(=O)NC3CCCCC3)CCCC(C)C2)no1 (configuration not stated)	-	-	-	-	-	-
O=C(Cc1cccs1)NCc1cccs1	-	-	-	-	-	-
CCN1CCN(c2cc(C)c3cc(NC(=O)c4cc(OC)cc(OC)c4)ccc3n2)CC1	-	18.5	-	-	-	63.6
CN(C)c1ccc(CN(Cc2ccco2)C(=O)c2ccc(F)cc2)cc1	-	.	.	.	.	.
COCCn1c(C)cc(C(=O)CSc2cc(C)c3ccc(OC)cc3n2)c1C	-	18	-	-	-	-
CCN(CC)CCN(C(=O)c1ccccc1OC)c1nc2ccc(F)cc2s1	-	20	-	-	-[11.5 µM]	-
CCSc1nnc(NC(=O)[C@H](C)NC(=O)c2ccccc2Cl)s1	-	-	-	-	-	-
O=C(Nc1ccc(OC(F)(F)F)cc1)c1[nH]ncc1[N+](=O)[O-]	-	43	-	-	-	78
COc1ccc2c(Sc3ccccc3)c(C(=O)NCCc3ccc(Cl)cc3)[nH]c2c1	-	.	.	.	.	.
COc1ccc(-c2cc(C(=O)N3CCN(C(c4ccccc4)c4ccccc4)CC3)no2)cc1	-	-	-	-	-	-
Cc1ccc(-n2nc(C)c(NC(=O)CCl)c2C)cc1C	-	33.1	-	-	-	101.3
Oc1ccccc1C=NC1=NN(c2cccc(C(F)(F)F)c2)CC1	-	-	-	-	-	-
Oc1cccc(/C=N/Nc2cc(N3CCOCC3)nc(N3CCOCC3)n2)c1	-	19.3	-	.	-	-
O=C(NC(=S)NCc1cccnc1)c1cc2ccccc2o1	-	30	-	-	-	-
COC(=O)Cn1nnc2c(cnn2-c2ccccc2)c1=O	-	25.3	-	-	-	-
O=C(Cc1ccc(Br)cc1)OCC(=O)N1CCOCC1	-	.	.	-	.	.
SMILES	TbPYK inhibitor	CHX counter	FBPA Giardia inh	RE007 growth inh	LmPK inhibitor	Shiga toxin inh
CC(C)C[C@H](NC(=O)CNC(=O)[C@H](C)NC(=O)[C@H](CC(C)C)NC(=O)[C@H](CCCNC(=N)N)NC(=O)[C@H](Cc1cnc[nH]1)NC(=O)[C@@H](NC(=O)[C@@H](NC(=O)[C@@H]1CSSC[C@H](NC(=O)[C@@H](N)CO)C(=O)N[C@@H](CC(N)=O)C(=O)N[C@@H]([C@@H](C)O)C(=O)N[C@@H](C)C(=O)N[C@@H]([C@@H](C)O)C(=O)N1)C(C)C)[C@@H](C)O)C(=O)N[C@@H](CC(C)C)C(=O)N[C@@H](CO)C(=O)N[C@@H](CCCNC(=N)N)C(=O)N[C@@H](CO)C(=O)NCC(=O)NCC(=O)N[C@H](C(=O)N[C@H](C(=O)N[C@@H](CCCCN)C(=O)N[C@@H](CC(=O)O)C(=O)N[C@@H](CC(N)=O)C(=O)N[C@@H](Cc1ccccc1)C(=O)N[C@H](C(=O)N1CCC[C@H]1C(=O)N[C@H](C(=O)N[C@@H](CC(N)=O)C(=O)N[C@H](C(=O)NCC(=O)N[C@@H](CO)C(=O)N[C@@H](CCCCN)C(=O)N[C@@H](C)C(=O)N[C@@H](Cc1ccccc1)C(N)=O)C(C)C)[C@@H](C)O)C(C)C)C(C)C)C(C)C	.	-	-	.	.	-
COCCSc1ncnc2c1oc1nc3c(cc12)COC(C)(C)C3	-	23.1	-	-	-	-
Cn1c(=O)c2sccc2n2c(CCC(=O)Nc3ccc(F)cc3)nnc12	-	.	.	.	.	.
O/N=C/c1cn(-c2ccccc2)nn1	-	27.1	-	-	-	-
Cc1cc(C)c2c(N)c3cccc(C)c3nc2n1	-	-	-	-	-	-
COc1ccc(-c2noc(CCC(=O)Nc3ccc(C)c(C)c3)n2)cc1	-	15	-	-	-	-
O=C(CNC(=O)c1ccc(F)cc1)c1ccc(Cl)cc1	-	46	-	-	-	69
CCOC(=O)c1c(Nc2ccccc2OCCOC)n[nH]c1C	-	-	-	-	-	-
Cc1cc(C)cc(NC(=O)C2CC(=O)N(c3ccccc3)C2)c1 (configuration not stated)	-	.	.	.	.	.
O=[N+]([O-])c1c(C(Cl)Cl)nn(-c2ccc(Cl)cc2)c1N1CCCCC1	-	-	-	-	-	-
CC(C)c1ccc(NC(=O)/C(C#N)=C/c2ccncc2)cc1	-	26	.	-	-	18
CCOC(=O)C1CCN(c2ncnc3c2nnn3C)CC1	-	.	.	.	.	.
COc1ccc(C)cc1NC(=O)NNC(=O)c1ccoc1C	-	+	.	-	-	31
COc1cc(Cl)ccc1OCc1cc(C(=O)N2CCCCC2c2cccnc2)no1 (configuration not stated)	-	17.1	-	-	-	-
Cc1cccnc1Nc1nc(-c2ccc(O)cc2O)cs1	-	39.2	-	-	-	112.4
Cc1ccc(CSCC(=O)Nc2ccc3c(c2)OCO3)cc1	-	-	-	-	-	57
S=C(NCCc1ccccc1)Nc1ccccn1	?	39	-	-	-	92
O=C(Nc1nc(-c2cccs2)c(-c2ccccc2)s1)c1ccco1	-	18	-	-	-	-
O=C(O)CSc1nnc2c(n1)[nH]c1ccccc12	-	-	-	-	28µM	-
c1cncc(CNc2ccc3c(c2)OCO3)c1	?	-	?	-	-	-
CCOC(=O)Cc1c(C)nc2c(-c3cccc(Br)c3)cnn2c1C	-	-	-	-	-	-
O=C1c2ccccc2C(O)N1c1ccccc1 (configuration not stated)	-	-	-	-	-	-
O=[N+]([O-])c1cccc(C=NNc2ccccc2)c1	-	.	.	-	.	.
Cc1cc(Br)ccc1NC(=O)CN(C)Cc1cccs1	-	-	-	-	-	48
O=C(CSC1=NNC(c2ccccn2)S1)Nc1ccccc1 (configuration not stated)	-	22	?	-	-	-
SMILES	TbPYK inhibitor	CHX counter	FBPA Giardia inh	RE007 growth inh	LmPK inhibitor	Shiga toxin inh
COCCNC(=O)CCCn1c(SCc2ccccc2C)nc2c(sc3ccccc32)c1=O	-	.	.	.	.	.
CCOc1ccccc1CNC(=O)Cn1nc(N2CCN(c3ccccc3)CC2)ccc1=O	-	.	.	.	.	.
O=C(NCc1ccccn1)c1ccc(Br)s1	-	17	-	-	-	32
O=C(/C=C/c1ccccc1)OCC(=O)c1c[nH]c2ccccc12	-	.	.	-	.	.
Cc1c(C(=O)N(C)CCCCN2CCOCC2)oc2c(F)cccc12	-	15.2	-	-	-	.
O=C1NC(=O)C(c2ccccc2)(c2ccc(Cl)cc2Cl)N1 (configuration not stated)	-	.	.	-	.	.
CN(C)c1ccc(/C=N/n2cnn(Cc3ccccc3Cl)c2=S)cc1	-	38	-	-	-	97
CCOc1ccc(C(=O)Nc2ccc3[nH]ncc3c2)cc1	-	19	-	-	-	-
Cc1ccc(NC(=O)C2Cc3ccccc3N2C(=O)c2ccccc2)cc1Cl (configuration not stated)	-	.	.	.	.	.
